Data: the supplement of paper PMC11732987, “Enantioselective OTUD7B fragment discovery through chemoproteomics screening and high-throughput optimisation” (Communications Chemistry, 2025)

Tests used:
Assay in all cases: log2 ratio of Biotin-Ahx-Ub-VS probe labelling (fragment/DMSO); higher = less target engagement (more negative = stronger competition), active = hit call of the paper (q ≤ 0.05, log2 ratio ≤ -1)
Details in all cases: compound concentration: 200 uM; treatment time: 3 h
USP34 = USP34 (UniProt Q70CQ2)
USP34, sequence (Q70CQ2 whole entry, the tested form may be a part): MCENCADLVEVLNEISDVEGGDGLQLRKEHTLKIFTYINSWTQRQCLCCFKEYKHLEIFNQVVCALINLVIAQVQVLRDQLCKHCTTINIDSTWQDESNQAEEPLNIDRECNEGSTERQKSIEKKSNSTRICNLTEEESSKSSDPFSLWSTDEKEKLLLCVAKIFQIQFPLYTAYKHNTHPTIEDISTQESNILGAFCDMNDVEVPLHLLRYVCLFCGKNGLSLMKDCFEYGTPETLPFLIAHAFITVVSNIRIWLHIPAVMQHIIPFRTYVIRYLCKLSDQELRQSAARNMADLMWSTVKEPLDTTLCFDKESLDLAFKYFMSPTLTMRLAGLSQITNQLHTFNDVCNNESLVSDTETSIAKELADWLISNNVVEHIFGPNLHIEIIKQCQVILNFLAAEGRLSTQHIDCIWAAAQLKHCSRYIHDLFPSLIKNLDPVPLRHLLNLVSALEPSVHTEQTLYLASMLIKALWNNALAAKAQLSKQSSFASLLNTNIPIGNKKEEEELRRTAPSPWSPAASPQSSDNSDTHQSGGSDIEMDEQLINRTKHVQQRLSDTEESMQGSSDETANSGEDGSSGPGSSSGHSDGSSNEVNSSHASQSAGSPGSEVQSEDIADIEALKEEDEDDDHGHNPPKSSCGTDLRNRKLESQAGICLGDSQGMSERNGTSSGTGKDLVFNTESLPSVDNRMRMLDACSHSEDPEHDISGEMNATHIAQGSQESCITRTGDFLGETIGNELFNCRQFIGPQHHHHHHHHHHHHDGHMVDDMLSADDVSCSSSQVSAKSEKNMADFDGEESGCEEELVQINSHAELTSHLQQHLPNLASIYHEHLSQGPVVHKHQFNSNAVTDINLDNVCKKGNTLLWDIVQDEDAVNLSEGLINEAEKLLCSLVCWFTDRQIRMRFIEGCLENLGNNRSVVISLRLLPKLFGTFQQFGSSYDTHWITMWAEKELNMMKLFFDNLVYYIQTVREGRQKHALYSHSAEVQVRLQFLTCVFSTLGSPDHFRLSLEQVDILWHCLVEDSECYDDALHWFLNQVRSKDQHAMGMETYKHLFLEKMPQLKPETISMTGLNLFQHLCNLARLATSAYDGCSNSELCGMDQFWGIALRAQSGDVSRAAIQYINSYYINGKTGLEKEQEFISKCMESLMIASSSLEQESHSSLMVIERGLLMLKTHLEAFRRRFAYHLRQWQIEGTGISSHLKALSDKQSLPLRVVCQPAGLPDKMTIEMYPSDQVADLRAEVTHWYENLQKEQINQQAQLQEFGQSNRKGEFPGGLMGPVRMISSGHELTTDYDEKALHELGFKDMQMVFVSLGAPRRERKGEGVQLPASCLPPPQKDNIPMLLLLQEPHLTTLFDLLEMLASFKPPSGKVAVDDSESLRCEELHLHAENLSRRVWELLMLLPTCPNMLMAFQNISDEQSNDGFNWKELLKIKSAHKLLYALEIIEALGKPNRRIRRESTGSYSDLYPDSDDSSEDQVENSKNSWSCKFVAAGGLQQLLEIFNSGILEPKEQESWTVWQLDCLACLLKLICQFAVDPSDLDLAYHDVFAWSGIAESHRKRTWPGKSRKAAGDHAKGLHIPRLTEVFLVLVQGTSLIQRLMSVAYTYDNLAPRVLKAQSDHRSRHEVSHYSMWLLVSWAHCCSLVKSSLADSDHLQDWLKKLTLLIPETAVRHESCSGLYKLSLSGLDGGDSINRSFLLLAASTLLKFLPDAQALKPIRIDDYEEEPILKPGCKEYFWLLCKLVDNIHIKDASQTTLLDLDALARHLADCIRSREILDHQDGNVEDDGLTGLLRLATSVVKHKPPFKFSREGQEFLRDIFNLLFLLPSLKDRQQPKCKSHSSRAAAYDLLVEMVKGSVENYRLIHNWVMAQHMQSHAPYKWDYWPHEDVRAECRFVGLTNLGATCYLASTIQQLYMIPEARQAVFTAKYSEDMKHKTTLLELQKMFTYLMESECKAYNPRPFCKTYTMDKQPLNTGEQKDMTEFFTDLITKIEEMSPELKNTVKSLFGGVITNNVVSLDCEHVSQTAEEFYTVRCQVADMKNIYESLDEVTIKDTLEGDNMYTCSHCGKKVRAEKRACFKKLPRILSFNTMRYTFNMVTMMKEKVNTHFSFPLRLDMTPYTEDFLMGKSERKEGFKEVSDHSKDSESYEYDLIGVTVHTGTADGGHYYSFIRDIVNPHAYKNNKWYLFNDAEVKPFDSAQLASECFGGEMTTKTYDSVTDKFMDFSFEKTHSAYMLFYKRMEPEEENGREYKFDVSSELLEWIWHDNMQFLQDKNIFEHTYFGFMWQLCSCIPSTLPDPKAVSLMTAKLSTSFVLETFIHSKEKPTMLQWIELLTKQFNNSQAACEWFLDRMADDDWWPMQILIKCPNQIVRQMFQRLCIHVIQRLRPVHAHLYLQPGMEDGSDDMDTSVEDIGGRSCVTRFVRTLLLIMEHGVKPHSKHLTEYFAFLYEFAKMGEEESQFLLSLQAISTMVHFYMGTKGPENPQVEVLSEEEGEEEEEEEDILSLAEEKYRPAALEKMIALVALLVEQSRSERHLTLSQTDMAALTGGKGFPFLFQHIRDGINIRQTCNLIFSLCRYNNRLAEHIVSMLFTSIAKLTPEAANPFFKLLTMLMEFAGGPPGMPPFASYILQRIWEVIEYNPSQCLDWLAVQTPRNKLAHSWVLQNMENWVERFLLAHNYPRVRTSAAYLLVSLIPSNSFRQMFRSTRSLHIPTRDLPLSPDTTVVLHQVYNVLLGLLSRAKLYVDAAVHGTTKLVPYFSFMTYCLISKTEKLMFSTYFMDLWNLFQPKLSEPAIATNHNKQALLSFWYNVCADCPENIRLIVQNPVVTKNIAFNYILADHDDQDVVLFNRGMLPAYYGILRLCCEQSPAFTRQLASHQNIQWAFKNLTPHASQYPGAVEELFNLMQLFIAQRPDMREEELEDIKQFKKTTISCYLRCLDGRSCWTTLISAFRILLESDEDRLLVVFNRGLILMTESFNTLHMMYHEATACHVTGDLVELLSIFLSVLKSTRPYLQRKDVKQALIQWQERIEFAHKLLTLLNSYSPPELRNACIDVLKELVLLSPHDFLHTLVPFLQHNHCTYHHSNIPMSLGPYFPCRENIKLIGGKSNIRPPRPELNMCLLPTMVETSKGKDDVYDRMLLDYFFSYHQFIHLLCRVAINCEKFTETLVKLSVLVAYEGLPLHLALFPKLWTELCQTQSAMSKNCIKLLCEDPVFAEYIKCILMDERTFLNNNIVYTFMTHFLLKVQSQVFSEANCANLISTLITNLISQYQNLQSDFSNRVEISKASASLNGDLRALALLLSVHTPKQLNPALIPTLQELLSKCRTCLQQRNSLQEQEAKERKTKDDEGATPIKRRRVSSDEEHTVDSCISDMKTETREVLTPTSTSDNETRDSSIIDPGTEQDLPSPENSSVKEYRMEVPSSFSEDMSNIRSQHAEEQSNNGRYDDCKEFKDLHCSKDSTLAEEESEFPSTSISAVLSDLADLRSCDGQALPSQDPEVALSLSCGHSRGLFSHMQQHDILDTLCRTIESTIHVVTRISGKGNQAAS
In short: (§1)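 Average log2 ratios of fragment over vehicle were obtained by unpaired t-test from global-median-normalised Spectronaut label-free quantities. Proteins with ≥2 unique peptides were included. HEK293T lysate (495 µg per sample) was treated in triplicate with fragment at 200 µM or vehicle for 3 h, then with Biotin-Ahx-Ub-VS at 0.5 µM final for 1 h, and labelled DUBs were NeutrAvidin-enriched and run by diaPASEF LC-MS/MS.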

USP36 = target: T1, USP36 (UniProt Q9P275)
T1 sequence (whole entry): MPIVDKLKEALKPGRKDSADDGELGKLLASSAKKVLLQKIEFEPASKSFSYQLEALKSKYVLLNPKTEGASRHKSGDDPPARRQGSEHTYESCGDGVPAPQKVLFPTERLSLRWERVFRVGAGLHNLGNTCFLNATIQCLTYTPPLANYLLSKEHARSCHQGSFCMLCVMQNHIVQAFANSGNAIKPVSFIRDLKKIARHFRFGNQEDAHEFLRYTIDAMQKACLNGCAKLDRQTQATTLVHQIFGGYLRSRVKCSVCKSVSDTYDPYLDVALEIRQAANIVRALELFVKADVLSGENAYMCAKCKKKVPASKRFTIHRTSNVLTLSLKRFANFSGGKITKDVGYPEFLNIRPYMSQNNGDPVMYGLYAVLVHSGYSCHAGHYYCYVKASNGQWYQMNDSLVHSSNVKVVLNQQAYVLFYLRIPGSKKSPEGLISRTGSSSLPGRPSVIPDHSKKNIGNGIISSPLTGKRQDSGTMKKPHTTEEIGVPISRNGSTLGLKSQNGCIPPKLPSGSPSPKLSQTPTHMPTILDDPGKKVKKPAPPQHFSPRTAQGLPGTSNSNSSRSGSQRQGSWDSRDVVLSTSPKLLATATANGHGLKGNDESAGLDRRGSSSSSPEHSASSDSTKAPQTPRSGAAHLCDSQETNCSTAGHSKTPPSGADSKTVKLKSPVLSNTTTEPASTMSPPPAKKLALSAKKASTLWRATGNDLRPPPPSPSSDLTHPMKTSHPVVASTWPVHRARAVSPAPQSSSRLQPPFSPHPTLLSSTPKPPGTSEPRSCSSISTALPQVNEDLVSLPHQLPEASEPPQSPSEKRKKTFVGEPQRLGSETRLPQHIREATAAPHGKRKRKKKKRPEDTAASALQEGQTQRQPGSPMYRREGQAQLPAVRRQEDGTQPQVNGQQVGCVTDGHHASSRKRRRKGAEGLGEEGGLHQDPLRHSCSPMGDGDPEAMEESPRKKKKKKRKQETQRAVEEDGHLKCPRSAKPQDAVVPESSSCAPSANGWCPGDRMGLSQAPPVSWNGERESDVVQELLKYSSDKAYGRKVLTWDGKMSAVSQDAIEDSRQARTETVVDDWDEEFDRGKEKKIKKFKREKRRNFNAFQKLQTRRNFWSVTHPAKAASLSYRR
In short: as §1

USP38 = target: T2, USP38 (UniProt Q8NB14)
T2 sequence (whole entry): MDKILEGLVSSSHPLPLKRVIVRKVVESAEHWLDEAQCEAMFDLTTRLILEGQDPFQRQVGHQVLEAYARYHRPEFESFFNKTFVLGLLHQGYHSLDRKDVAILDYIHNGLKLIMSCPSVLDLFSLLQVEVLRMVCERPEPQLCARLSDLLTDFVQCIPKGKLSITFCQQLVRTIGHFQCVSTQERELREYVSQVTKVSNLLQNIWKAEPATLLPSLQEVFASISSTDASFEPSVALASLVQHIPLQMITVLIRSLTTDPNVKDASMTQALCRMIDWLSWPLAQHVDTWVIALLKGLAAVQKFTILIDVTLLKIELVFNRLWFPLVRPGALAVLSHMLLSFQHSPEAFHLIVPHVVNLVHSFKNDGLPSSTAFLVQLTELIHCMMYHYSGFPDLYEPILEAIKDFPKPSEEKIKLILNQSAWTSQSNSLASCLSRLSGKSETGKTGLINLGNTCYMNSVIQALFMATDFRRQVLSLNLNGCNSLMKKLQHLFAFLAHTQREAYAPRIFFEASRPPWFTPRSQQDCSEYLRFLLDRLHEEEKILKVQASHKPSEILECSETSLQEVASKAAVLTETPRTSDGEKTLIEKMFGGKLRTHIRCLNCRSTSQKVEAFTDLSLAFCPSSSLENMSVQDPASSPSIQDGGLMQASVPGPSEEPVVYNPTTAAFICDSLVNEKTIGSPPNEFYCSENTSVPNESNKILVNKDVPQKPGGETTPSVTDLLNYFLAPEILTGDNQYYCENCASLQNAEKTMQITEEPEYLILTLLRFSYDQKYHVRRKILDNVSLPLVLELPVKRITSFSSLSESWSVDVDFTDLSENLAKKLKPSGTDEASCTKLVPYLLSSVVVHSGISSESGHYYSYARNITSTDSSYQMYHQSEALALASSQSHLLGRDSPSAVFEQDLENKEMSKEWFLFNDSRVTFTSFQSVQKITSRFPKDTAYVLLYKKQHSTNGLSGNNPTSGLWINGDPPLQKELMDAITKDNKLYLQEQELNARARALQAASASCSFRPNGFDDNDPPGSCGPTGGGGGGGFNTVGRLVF
In short: as §1

USP39 = target: T3, USP39 (UniProt Q53GS9)
T3 sequence (whole entry): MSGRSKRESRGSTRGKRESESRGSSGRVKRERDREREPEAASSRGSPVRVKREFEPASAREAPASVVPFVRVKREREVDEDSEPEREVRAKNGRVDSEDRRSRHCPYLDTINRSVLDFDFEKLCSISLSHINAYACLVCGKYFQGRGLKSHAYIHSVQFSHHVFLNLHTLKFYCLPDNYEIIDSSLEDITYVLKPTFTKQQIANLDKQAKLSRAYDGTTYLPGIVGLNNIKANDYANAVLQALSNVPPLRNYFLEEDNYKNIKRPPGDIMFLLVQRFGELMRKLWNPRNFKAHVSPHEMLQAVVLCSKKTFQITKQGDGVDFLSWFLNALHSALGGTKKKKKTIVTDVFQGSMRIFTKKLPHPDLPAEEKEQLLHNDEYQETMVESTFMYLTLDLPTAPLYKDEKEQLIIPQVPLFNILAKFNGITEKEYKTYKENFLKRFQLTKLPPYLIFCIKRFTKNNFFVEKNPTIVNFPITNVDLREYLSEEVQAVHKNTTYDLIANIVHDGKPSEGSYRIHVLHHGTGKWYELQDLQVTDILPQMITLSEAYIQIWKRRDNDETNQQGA
In short: as §1

USP4 = target: T4, USP4 (UniProt Q13107)
T4 sequence (whole entry): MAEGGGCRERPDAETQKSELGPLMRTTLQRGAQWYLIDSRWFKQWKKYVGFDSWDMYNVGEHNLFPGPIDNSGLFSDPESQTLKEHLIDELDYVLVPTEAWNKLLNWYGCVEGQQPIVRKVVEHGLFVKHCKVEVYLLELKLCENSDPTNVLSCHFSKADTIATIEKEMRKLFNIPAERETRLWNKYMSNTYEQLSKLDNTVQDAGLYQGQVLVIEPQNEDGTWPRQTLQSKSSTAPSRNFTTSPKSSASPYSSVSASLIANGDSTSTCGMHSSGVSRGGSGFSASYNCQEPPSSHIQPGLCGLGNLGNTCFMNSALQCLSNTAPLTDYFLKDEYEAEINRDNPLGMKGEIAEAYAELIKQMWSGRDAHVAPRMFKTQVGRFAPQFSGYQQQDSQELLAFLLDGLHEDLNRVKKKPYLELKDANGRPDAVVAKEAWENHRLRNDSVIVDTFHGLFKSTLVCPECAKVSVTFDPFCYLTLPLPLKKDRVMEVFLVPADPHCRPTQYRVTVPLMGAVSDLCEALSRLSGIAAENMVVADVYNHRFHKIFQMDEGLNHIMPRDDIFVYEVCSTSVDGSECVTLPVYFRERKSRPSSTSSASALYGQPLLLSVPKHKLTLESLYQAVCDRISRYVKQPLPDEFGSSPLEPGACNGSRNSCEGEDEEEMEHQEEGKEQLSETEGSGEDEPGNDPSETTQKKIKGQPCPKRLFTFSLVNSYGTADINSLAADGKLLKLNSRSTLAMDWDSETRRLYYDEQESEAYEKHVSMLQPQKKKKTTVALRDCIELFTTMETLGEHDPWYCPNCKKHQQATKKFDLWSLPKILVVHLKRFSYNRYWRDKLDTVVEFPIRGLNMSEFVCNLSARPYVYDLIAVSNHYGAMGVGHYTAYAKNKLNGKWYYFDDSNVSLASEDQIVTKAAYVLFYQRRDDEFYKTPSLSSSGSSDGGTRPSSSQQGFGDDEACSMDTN
In short: as §1

Measured: log2 ratio of Biotin-Ahx-Ub-VS probe labelling

O=C(CCl)Nc1nnc(CC(F)(F)F)o1
inactive: USP34 0.146 | USP36 -0.182 | USP38 -0.0633 | USP39 0.00671 | USP4 -0.0637
